# SW480 rerep: inducers of DNA re-replication in SW480 colon cancer cells | 340,000 compounds, 1.8% hits | SW480 DNA re-replication, Hoechst DNA content imaging, 48 h | Potency, µM (highest dose often 46.1 µM), without a hit: top-dose re-replication activation, usual class: activators; note: potency is the fitted concentration of half-maximal effect; % of control where 0% means no effect; nearly all actives have a fitted effect of over 55% in size
#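 Image-based read-out: total Hoechst fluorescence of nuclei (405 nm excitation, 500-530 nm emission), with hits raising the fraction of high-intensity nuclei. SW480 colon cells incubated 48 hr with compounds at 37 C.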
# MCF10A rereplic: inducers of DNA re-replication in MCF 10A breast cells; 350,000 compounds, 2.9% hits; AID 624296; Potency, µM (highest dose often 46.1 µM), for the others: at the highest dose activity, positive = re-replication, most hits filed as activators; MCF 10A DNA re-replication, Hoechst nuclear intensity, 48 h; note: potency is the fitted concentration of half-maximal effect; % of control where 0% means no effect; nearly all actives have a fitted effect of over 50% in size
# KB-3-1 tox: kills parental KB-3-1 adenocarcinoma cells; KB-3-1 viability, CellTiter-Glo ATP luminescence, 72 h; Potency, µM (top dose mostly 46.1 µM), hits mostly cytotoxic; 400,000 compounds, 1.4% hits; note: potency is the fitted concentration of half-maximal effect; % is set by controls: 0 for no effect and ±100 for the full control effect; nearly all actives have a fitted effect of over 60% in size
#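 Cells are dispensed, compounds pinned in, plates held at 37 °C for 72 h, then CellTiter-Glo is added and luminescence read after 10 minutes. Cell line: parental KB-3-1 in phenol-red-free DMEM, 10% FBS.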
# KB-V1 cytotox: KB-V1 MDR subline cytotoxicity | KB-V1 MDR cells viability, CellTiter-Glo, 72 h | AID 1347076 | Potency, µM (highest dose often 46.1 µM), usual class: cytotoxic | 400,000 compounds, 3.4% hits; note: potency is the fitted concentration of half-maximal effect; % is set by controls: 0 for no effect and ±100 for the full control effect; nearly all actives have a fitted effect of over 60% in size
#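 Cytotoxicity toward P-gp-expressing KB-V1 cells was determined as loss of CellTiter-Glo luminescence after 72 h at 37 degrees C. Compounds were tested in quantitative HTS format across a concentration range, with curves fitted to normalized data.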
# IL-1B inflam inh: inflammasome signaling inhibition, IL-1 beta readout; AID 743279; 360,000 compounds, 4.7% hits; activity change, % at 57.5 µM; THP-1 LPS/ATP IL-1B secretion, AlphaLISA, 16 h; stronger effect = lower value; in the data active = activity change below about -50%; inconclusive = mostly about -30% to -49%; note: % is set by controls: 0 for no effect and ±100 for the full control effect
#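 THP-1 cells pretreated 1 hr with compounds (up to 57.5 uM final), then stimulated with LPS (250 ng/mL final) plus ATP (1.25 mM final); secreted IL-1B measured by AlphaLISA after 16 hr, decreased signal indicating inhibition.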
# The depositor's hits bear a star; i = inactive; u = inconclusive; x = no result given; ! = not confirmed by another sample; [ ] = another dose, or the depositor's remark. Compounds with a hit are over-represented: about 9.9% of the library has one in this group of screens. Unless noted, calls come from the whole dose curve; as a rule, active = well fitted curve in the direction sought with a large enough effect; inconclusive = small, poorly fitted or top-dose-only effect, or another doubt; inactive = no such curve, though single readings can be large; an effect the other way counts as inactive or inconclusive.
SMILES,SW480 rerep,MCF10A rereplic,KB-3-1 tox,KB-V1 cytotox,IL-1B inflam inh
O=c1oc2cc(Oc3c([N+](=O)[O-])cc(C(F)(F)F)cc3[N+](=O)[O-])ccc2c2c1CCCC2,-0.6%,19.4%,u,u,-82.2*
Cc1ccc(-n2nc3ccc(N)cc3n2)cc1C,16.4µM*,16.4µM*,i,i,10.6
O=C(CSc1nnc2scc(-c3ccc(Cl)cc3)n12)Nc1cccc(C(F)(F)F)c1,x,x,i,i,x
Cc1cc(Nc2cccc([N+](=O)[O-])c2)c2cccc(C)c2n1,-6.1%,-0.9%,i,i,-95.5*
Fc1ccccc1SCc1nnc(-c2ccccc2Br)o1,1.4%,2.5%[9.22 µM],i,i,-17.5
Cc1ccc(NC(=O)c2ccc(S(=O)(=O)N3CCOCC3)cc2)nc1,-6.7%,-0.2%,i,16.4µM*,-1.2
Cc1nn2c(N)c(C#N)cnc2c1-c1ccc(Cl)cc1,0.1%,-1.9%,i,i,27.4
CCOc1ccccc1NC(=O)CN1C(=O)CC(c2ccc(OC)c(OC)c2)Sc2ccccc21 (stereo not drawn),x,x,u,18.4µM*,x
Cc1ccc(C)c(Cn2c3ccccc3c3cnn(CC(=O)NCCN4CCOCC4)c(=O)c32)c1,-22.7%,6.0%,i,i,-25.0
C#Cc1cccc(C(=O)N2CCCC(C(=O)c3ccc(OC)cc3C)C2)c1 (stereo not drawn),0.7%,11.2%,i,u,-0.3
COc1ccccc1CNS(=O)(=O)c1cc(C(=O)N(C)Cc2cccnc2)c(Cl)cc1Cl,11.9%,4.1%,u,5.17µM*,11.9
COc1ccc(C(=O)Nc2cc(OC)c(NC(=O)c3ccco3)cc2OC)cc1,0.1%,0.8%,i,i,9.8
O=C(Nc1ccccc1C(=O)NCC1CCCO1)c1ccc(Cl)cc1Cl (stereo not drawn),1.4%,3.2%,i,6.51µM*,6.8
Cc1ccc(F)cc1NC(=O)c1c(-c2ccccc2)noc1C,-7.4%,0.7%,i,i,8.0
N#Cc1c(NCCCO)nc(-c2ccccc2)c2c1CCCC2,6.7%,u,i,i,14.2
Cn1cnc2cc(NCc3ccccc3O)ccc21,2.5%,3.4%,i,i,4.3
COc1ccc(-n2cnnc2SCc2cnc(-c3ccccc3)s2)cc1,9.7%,-0.5%,i,16.4µM*,37.5
COc1cc(C(=O)/C=C/c2cccnc2)c([N+](=O)[O-])cc1OC,4.9%,23.1µM*,u,i,-99.8*
CCOC(=O)c1c(-c2ccccc2)csc1NC(=O)CCN1C(=O)c2ccccc2C1=O,7.1%,28.3%,i,i,0.0
CC(C)NC(=O)c1cc(-c2cccs2)nc2ccccc12,-36.0%,-1.0%,i,i,-7.7
CC(C)(C)NC(=O)C(c1ccc(F)cc1)N(Cc1cccs1)C(=O)c1ccc(CN2CCOCC2)o1 (stereo not drawn),-2.0%,1.4%,i,u,-52.7*
COc1ccc(-n2nc3ccc(N)cc3n2)cc1Cl,20.6µM*,u,i,i,-15.9
Fc1ccccc1Nc1nc2c(s1)CCc1ccccc1-2,1.8%,u,x,x,x
COc1cccc2c1C(=O)c1c(O)c3c(c(O)c1C2=O)C[C@@](O)(C(C)=O)C[C@@H]3O[C@H]1C[C@H](N)[C@H](O)[C@H](C)O1,-3.8%,13.3%,0.013µM*,u,-110.2*
COC(=O)c1sc(NC(=O)CCCn2nc([N+](=O)[O-])cc2C)c(C(=O)OC)c1C,0.3%,3.9%,i,0.92µM*,-7.7
SMILES,SW480 rerep,MCF10A rereplic,KB-3-1 tox,KB-V1 cytotox,IL-1B inflam inh
Nc1nc2cc(Cl)ccc2cc1C(=O)NCCCc1ccccc1,x,x,i,i,44.3
O=C(NCC(c1cccs1)N1CCOCC1)c1cn(-c2ccccc2)nc1-c1ccc(F)cc1 (stereo not drawn),u,u,i,i,-60.0*
O=S(=O)(O)c1cc(Cl)cc(N=Nc2ccc(O)cc2O)c1O,-2.9%,-15.0%,i,i,0.0
COc1cc(/C=N/N=C(/C(=O)c2ccccc2)c2ccccc2)cc(OC)c1O,2.9%,u,i,9.2µM*,u
Cc1cc(C)nc(N/C(=N\S(=O)(=O)Cc2ccccc2)Nc2ccccc2Br)n1,u,4.11µM*,i,u,-7.5
CCCOC(=O)N[C@@H]1C(=O)N2C(C(=O)OCCC)=C(C)CS[C@H]12,48.7%,15.9%,16.4µM*!,u,-0.1
O=C1CC(c2ccccc2)Cc2[nH]c(=O)c(-c3nc(-c4ccc(F)cc4)cs3)cc21 (stereo not drawn),x,x,4.61µM*,i,x

# Compound activity (PubChem)
